Source: PubChem
BAZ2B inh: BAZ2B (human) inhibition. AID 504333. 4.4% of 360,000 active. AlphaScreen BAZ2B-H3K14Ac peptide displacement. Q9UIF8. Potency, µM (titrated, usually from 114 µM), without a hit: at the highest dose activity change, negative = inhibition, hits mostly inhibitors; also: potency is read from the fitted curve at half-maximal effect; % is scaled to controls: 0 for no effect and ±100 for the full control effect; nearly all actives have a fitted effect of over 60% in size
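AlphaScreen displacement: compounds (up to 110uM) incubated 30 min at room temperature with a preformed 50 nM BAZ2B/50 nM biotinylated H3K14Ac peptide complex in PBS pH 7.4 with Tween-20. Donor and acceptor beads at 10 ug/mL final added, 20 min light-protected before reading.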
CtBP-E1A blk: inhibitors of CtBP/E1A interaction; AlphaScreen GST-E1A/His-CtBP binding, 1536-well; hits give low values; activity change, % (no concentration beside the values); AID 651724; 0.49% of 340,000 active; in the data active = activity change below about -65%; inconclusive = mostly about -30% to -63%; also: % is scaled to controls: 0 for no effect and ±100 for the full control effect
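Steps: dispense buffer (Tris pH 8.0, NaCl 300 mM, TCEP 1 mM, BSA, Tween 20); add 5X protein mix (GST-E1A, His-CtBP, 125 nM each); pin 23 nL compound; 2 h at 37 °C, dark; add 5X beads (50 ug/mL); 1 h; read.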
G9a block: G9a (human) methyltransferase inhibition | Q96KQ7 | G9a H3K9 monomethylation, AlphaScreen, 2 h | Potency, µM (doses to about 102 µM), inactives show at the highest dose activity, negative = inhibition, usual class: inhibitors | 8.8% of 350,000 active | AID 504332; also: potency is read from the fitted curve at half-maximal effect; % is scaled to controls: 0 for no effect and ±100 for the full control effect; nearly all actives have a fitted effect of over 75% in size
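Readings reflect AlphaScreen signal from monomethyl-H3K9 antibody detection. HMT at 20 nM; substrate b-H3K9 500 nM; cofactor SAM 20 uM; 2 h RT reaction; compounds tested as titrations in qHTS with 15 min preincubation.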
HP1b chromo inh: inhibitors of HP1-beta chromodomain binding to methylated histone tails; AlphaScreen HP1-beta / biotin-H3K9me3 peptide binding; Potency, µM (highest dose often 114 µM), for the others: top-dose activity change, negative = inhibition, most hits filed as inhibitors; 0.56% of 390,000 active; also: potency is read from the fitted curve at half-maximal effect; nearly all actives have a fitted effect of over 70% in size
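HP1-beta protein (50 nM final) preincubated 30 min at room temperature with biotinylated H3(1-18)K9me3 peptide (50 nM) in PBS pH 7.4, 0.01% Tween-20, then compound added for 30 min. AlphaScreen streptavidin donor/nickel chelate acceptor beads (10 ug/mL final), 30 min dark, luminescence read.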
JMJD2A Tudor inh: inhibitors of human JMJD2A Tudor domain; O75164; AID 504339; 4.4% of 390,000 active; Potency, µM (titrated, usually from 114 µM), inactives show at the top dose activity change, negative = inhibition, most hits filed as inhibitors; AlphaScreen JMJD2A-Tudor / H3K4me3 peptide binding; also: potency is read from the fitted curve at half-maximal effect; % is scaled to controls: 0 for no effect and ±100 for the full control effect; nearly all actives have a fitted effect of over 50% in size
Six1-Eya2 inh: inhibitors of human Six1/Eya2 interaction; Q15475+O00167; AlphaScreen GST-Six1/His-Eya2 binding, biochemical; hits give low values; activity change, % (concentration not given with the values); 0.56% of 360,000 active; AID 651725; in the data active = activity change below about -65%; inconclusive = mostly about -30% to -63%; also: % is scaled to controls: 0 for no effect and ±100 for the full control effect
Target sequence (O00167 whole entry, looked up): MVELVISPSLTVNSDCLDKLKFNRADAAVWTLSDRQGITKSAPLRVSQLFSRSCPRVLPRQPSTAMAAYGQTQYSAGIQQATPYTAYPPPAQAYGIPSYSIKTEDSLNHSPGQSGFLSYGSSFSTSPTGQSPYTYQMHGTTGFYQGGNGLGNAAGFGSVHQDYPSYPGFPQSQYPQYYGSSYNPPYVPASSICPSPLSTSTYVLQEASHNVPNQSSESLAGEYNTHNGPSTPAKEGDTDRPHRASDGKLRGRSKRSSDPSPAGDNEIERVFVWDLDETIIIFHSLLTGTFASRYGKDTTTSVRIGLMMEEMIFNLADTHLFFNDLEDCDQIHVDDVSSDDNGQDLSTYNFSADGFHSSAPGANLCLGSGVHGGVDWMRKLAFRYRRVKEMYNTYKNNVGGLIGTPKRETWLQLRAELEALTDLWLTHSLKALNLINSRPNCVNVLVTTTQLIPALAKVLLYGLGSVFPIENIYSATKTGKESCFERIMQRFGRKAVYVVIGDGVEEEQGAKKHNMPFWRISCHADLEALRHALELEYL
Target sequence (Q15475 whole entry, looked up): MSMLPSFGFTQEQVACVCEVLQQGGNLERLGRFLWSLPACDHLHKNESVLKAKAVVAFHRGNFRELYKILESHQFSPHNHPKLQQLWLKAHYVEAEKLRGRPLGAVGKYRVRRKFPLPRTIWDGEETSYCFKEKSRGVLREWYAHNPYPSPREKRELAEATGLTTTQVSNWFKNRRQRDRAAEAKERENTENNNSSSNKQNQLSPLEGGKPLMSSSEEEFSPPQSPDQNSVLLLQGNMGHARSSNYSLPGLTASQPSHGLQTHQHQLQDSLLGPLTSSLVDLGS
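AlphaScreen luminescence read after one hour at 37 °C in darkness. Pin-transferred compounds met GST-Six1 and His-Eya2 protein (5X stock 250 nM/500 nM) plus glutathione donor and Ni-chelate acceptor beads (5X, 50 ug/mL).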
* marks the source's active call; other numbers are inactive results; ? = inconclusive; / = no result shown; [ ] = dose if it differs, or a comment. A selection: hits, their analogues and other compounds. The true share with any hit is near 10%. Unless noted, calls follow the shape of the dose curve; as a rule, active = well fitted inhibition curve with a large enough effect; inconclusive = small, poorly fitted or top-dose-only effect; inactive = no such curve, though single readings can be large or run the other way.

SMILES	BAZ2B inh	CtBP-E1A blk	G9a block	HP1b chromo inh	JMJD2A Tudor inh	Six1-Eya2 inh
O=c1c2ccccc2nc2ccc(NCc3ccco3)nn12	?	-81*	-12%[59 µM]	-10%	-33%	-69*
COc1ccccc1N1CCN(/N=C/c2cccc(OC)c2OC)CC1	35µM*	0	50µM*	?	?	9
COC(=O)N/N=C/c1cc(C)n(-c2ccccc2)c1C	-31%	/	-16%[59 µM]	6%	-25%	-3
CSc1nc(C=Nc2ccccc2Cl)c(O)n1Cc1cccc(Cl)c1	-19%	-3	/	5%	79µM*	-21
COC(=O)/C(N=Nc1cccc(C(F)(F)F)c1)=C(\C)O	-7%	-1	3%[59 µM]	14%	-21%	-4
COc1ccc(-n2nc3c(N)n[nH]c3cc2=O)cc1	-17%	-27	50µM*	30%	-10%	-5
CCCOc1ccc(C(=O)Nc2cc(-c3nn4c(C)nnc4s3)ccc2C)cc1	3%	7	-39%	12%	40µM*	3
O=C1NCCCC2c3cc(O)c4ccccc4c3OC12N1CCCCC1 (stereo unspecified)	?	/	3.5µM*	/	/	/
CCCCC1(C)NC(=S)N2N1C(=S)NC2(C)CCCC (stereo unspecified)	79µM*	12	1.8µM*	?	5.6µM*	29
CCN(c1ccccc1)S(=O)(=O)c1nnc(NC(=O)COc2ccccc2F)s1	?	/	?	-22%	?	/
O=C(N/C(=C/c1ccccc1Cl)C(=O)N1CCCC1)c1ccccc1	-7%	-5	6%[59 µM]	50%	-7%	3
CCc1ccc(-n2nc3ccc(NC(=O)c4ccc(C#N)cc4F)cc3n2)cc1	-14%	/	?	41%	-2%	/
Cc1nc(NS(=O)(=O)c2ccccc2)sc1NC(=O)Nc1ccc(Cl)cc1	50µM*	25	-26%[12.7 µM]	-9%	?	-3
Cc1cccc2cc3c(nc12)SC(=NCC1CCCO1)N(Cc1ccco1)C3 (stereo unspecified)	?	-8	6.3µM*	?	56µM*	-18
CCCC(=O)Nc1c2c(nn1-c1cccc(Cl)c1)CS(=O)(=O)C2	-14%[57.1 µM]	7	1%	32%	1%	4
COc1cccc(CNC(=O)CN(C)S(=O)(=O)c2cnc[nH]2)c1	3%	37	3%[59 µM]	25%	-1%	27
Cc1[nH][nH]c(=O)c1N=Nc1ccccc1C#N	?	/	45µM*	/	/	/
Nc1ncnc2c1ncn2[C@@H]1O[C@H](C(=O)NC2CC2)[C@H](O)[C@H]1O	/	/	18%[12.7 µM]	/	/	/
CCOc1ccccc1N1CCN(Cc2cc3c(cc2[N+](=O)[O-])OCO3)CC1	?	-16	71µM*	-14%	?	-23
Cc1ccc2ncc(C(=O)NCc3ccccc3Cl)c(=O)n2c1	7%	/	0%[59 µM]	25%	-1%	/
CCOC(=O)c1[nH]c2ccccc2c1NC(=O)NC(C)C	2%	2	1%[12.7 µM]	11%	-7%	0
Cc1ccc(NC(=S)NNC(=O)C2CC2c2ccc(C)cc2)cc1 (stereo unspecified)	9%	-6	?	-8%	-13%	-3
COC(=O)Cc1c(C)[nH]n(-c2cc(Cl)cc(Cl)c2)c1=O	?	-14	40µM*	14%	-14%	-3
COc1ccc2[nH]c3c(c2c1)CCN1C(=O)N([C@@H](C)C(=O)NC2CC2)C(=O)[C@]31C	-9%[57.1 µM]	-1	8%	-9%	-20%	-8
COCCOC(=O)c1c(C)n(S(=O)(=O)c2ccc(C)cc2)c2ccc(NS(=O)(=O)c3ccc(C)cc3)cc12	-13%	/	?	29%	-12%	/
SMILES	BAZ2B inh	CtBP-E1A blk	G9a block	HP1b chromo inh	JMJD2A Tudor inh	Six1-Eya2 inh
Cc1ccc2nc(SCC(=O)N(CC(C)C)c3c(N)n(CC(C)C)c(=O)[nH]c3=O)[nH]c2c1	0%	3	?	44%	-2%	5
O=C(Cc1nnc(-c2nc3ccccc3[nH]2)o1)Nc1cc(C(F)(F)F)ccc1Cl	/	/	/	/	-10%	/
CCCN1CNc2c(c(=O)[nH]c(=S)n2CCc2ccc(Cl)cc2)C1	/	/	/	29%	-16%	/
CN(C)c1ccc(C2C3CCCc4ccccc4C3=NN2C)cc1 (stereo unspecified)	32µM*	-12	10µM*	?	25µM*	-14
NC[C@H](Cc1ccccc1)NCCCCC1CCCCC1	-9%	1	-9%[0.501 µM]	34%	-22%	-1
Cc1nc(N)sc1-c1csc(Nc2ccc(Cl)cn2)n1	?	?	10µM*	?	?	?
Cc1cc(C)c2c(=O)n(CC(=O)N3CCC(N4CCCCC4)CC3)sc2n1	3%	1	1µM*	3.5µM*	3.2µM*	-3
N#Cc1c(N)n(Cc2ccccc2)c(=O)c2cc([N+](=O)[O-])ccc12	-1%	5	24%	3%	-14%	0
CCSC(=O)N1c2ccc(OC)cc2C=CC1C#N (stereo unspecified)	/	0	/	23%	-17%	3
O=S(=O)(Nc1cccc(-c2ccc(N3CCCCCC3)nn2)c1)c1ccc(F)cc1	?	-10	5%	39%	?	-8
CC(C)(C)c1ccc(-c2n[nH]c(=S)n2Cc2ccccc2)cc1	-11%	-3	-39%	30%	-4%	-10
COc1ccccc1CCC(=O)Nc1ccc(S(=O)(=O)Nc2cc(C)nc(C)n2)cc1	6%	-25	50µM*	22%	-7%	-16
CCOc1ccc(CN2CCSCC2)cc1	?	-4	?	?	3.5µM*	1
Cc1ccccc1NC(=S)NC1CCCC1	8%	-5	-7%	11%	-8%	1
COc1ccc(C2(OC)Oc3cc(OC)ccc3C(=O)C2(O)OC)cc1 (stereo unspecified)	/	-2	/	10%	-13%	39
Fc1ccccc1CCNc1c2c(nc3ncnn13)CCCC2	-4%	-11	50µM*	47%	-7%	-5
CC(C)CNC(=O)COC(=O)CCC(=O)c1ccc(Cl)cc1	4%	2	2%	40%	-2%	4
COC(=O)[C@@]12CCCN1[C@H](c1ccc(-c3ccc(F)cc3)cc1)[C@H]1C(=O)N(C)C(=O)[C@H]12	71µM*	2	-3%[2.33 µM]	33%	-28%	0
CC1CCCC(C)N1S(=O)(=O)c1ccc(NC(=O)CNC2CCCC2)cc1 (stereo unspecified)	-4%	-1	45µM*	2%	-17%	5
